The values that follow come from PubChem BioAssay (NCI).

SMILES strings stand for the structures. The panel holds about 83,000 compounds, 20% with a hit somewhere; the sample as a whole holds those more often.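 Treatment: one concentration, 48 hours, 96-well format. Scoring: percent growth, with anything below 10 considered active.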 A number with no mark means an inactive call. Active and inactive are the calls of the source.

Experiment in all cases: NCI-60 one-dose screen, 48 h (100 = growth as untreated, 0 = no growth, -100 = all killed)
For one experiment, the system named is OVCAR-8 ovarian. Conditions: 10 µM unless noted.
For the next experiment, the system named is OVCAR-5 ovarian. Conditions: 10 µM unless noted.
The test system of the next experiment is OVCAR-4 ovarian. As to conditions: 10 µM unless noted.
A further experiment concerns SK-OV-3 ovarian. As to conditions: 10 µM unless noted.
For another experiment, the system named is HS 578T breast. Conditions: 10 µM unless noted.
Another experiment relates to NCI/ADR-RES ovarian. Conditions: 10 µM unless noted.
In the next experiment the test system is T-47D breast. As to conditions: 10 µM unless noted.
Another experiment has as its system BT-549 breast. As to conditions: 10 µM unless noted.
In a further experiment the test system is MDA-MB-435 melanoma. As to conditions: 10 µM unless noted.
The subject of another experiment is SW-620 colon. Conditions: 10 µM unless noted.
Another experiment deals with MCF7 breast. As to conditions: 10 µM.
The next experiment deals with HCT-116 colon. Conditions: 10 µM unless noted.
In the next experiment the test system is HCC-2998 colon. As to conditions: 10 µM unless noted.
The subject of another experiment is KM12 colon. As to conditions: 10 µM unless noted.
For a further experiment, the system named is IGROV1 ovarian. Conditions: 10 µM unless noted.
In the next experiment the test system is OVCAR-3 ovarian. Conditions: 10 µM unless noted.

Turning to `N#Cc1c(N)nc2c(c1N)C(c1ccc(F)cc1)c1ccc(N)cc1O2` (centres undefined), the growth was 97.5% in the experiment with OVCAR-8 ovarian; 99.1% in the experiment on OVCAR-5 ovarian; 96.7% in the experiment with OVCAR-4 ovarian; 119% in the experiment with SK-OV-3 ovarian; 95.6% in the experiment on HS 578T breast; 107% with NCI/ADR-RES ovarian. In addition, the growth was 92.3% with T-47D breast; 93.8% in the experiment on BT-549 breast; 107% in the experiment with MDA-MB-435 melanoma; 108% in the experiment with SW-620 colon; 98.9% in the experiment with MCF7 breast; 101% in the experiment on HCT-116 colon. In addition, the values for the growth in the experiment with HCC-2998 colon and in the experiment with KM12 colon were 112% and 91.2%, respectively.

Take `COc1cc2nc(NC3CCC3)nc(NC3CCN(C(C)C)CC3)c2cc1OC`: the growth with OVCAR-8 ovarian is 58.2%; with OVCAR-5 ovarian it was 97.2%; in the experiment with IGROV1 ovarian, 75.1%; in the experiment with OVCAR-3 ovarian it was 85.7%; in the experiment on HS 578T breast, 66.2%; in the experiment with NCI/ADR-RES ovarian, 96.9%. Also, the growth was -7.17% (active) in the experiment on T-47D breast; 72.5% in the experiment on BT-549 breast; -48% (active) in the experiment on MDA-MB-435 melanoma; 38.7% in the experiment on SW-620 colon; 29.5% in the experiment with MCF7 breast; 48.1% in the experiment with HCT-116 colon. Also, the growth was 22.7% in the experiment on HCC-2998 colon and 62.9% in the experiment with KM12 colon.

As to `COc1ccccc1CNC(=O)C1c2ccccc2C(=O)N(CC(C)C)C1c1cccs1` (centres undefined), the growth in the experiment on OVCAR-8 ovarian is 50.5%; with OVCAR-5 ovarian, 84.2%; with SK-OV-3 ovarian, 106%; with IGROV1 ovarian it was 71.8%; with OVCAR-3 ovarian it was 58%; with HS 578T breast it was 68.8%. Moreover, the growth with T-47D breast was 42.5%; with BT-549 breast, 78.9%; with MDA-MB-435 melanoma, 71%; with SW-620 colon, 78.6%; with MCF7 breast it was 66.4%; in the experiment with HCT-116 colon it was 59.9%. Also, the figures for the growth in the experiment on HCC-2998 colon and with KM12 colon were 48.3% and 32.7%, respectively.

As to `Cc1sc2ncnc(Sc3nc4ccccc4[nH]3)c2c1C`, the growth in the experiment on OVCAR-8 ovarian was -66.1% (active); with OVCAR-5 ovarian, -58.6% (active); in the experiment on OVCAR-4 ovarian, -15.4% (active); with HS 578T breast, -27.5% (active); in the experiment with NCI/ADR-RES ovarian, 20.1%; in the experiment with T-47D breast it was -55.4% (active). Further, the growth in the experiment on BT-549 breast was 47.2%; with MDA-MB-435 melanoma it was -92.9% (active); in the experiment with SW-620 colon, -78.2% (active); in the experiment with MCF7 breast, -70.2% (active); in the experiment with HCT-116 colon, -71.2% (active); in the experiment on HCC-2998 colon, -91.4% (active). Further, the growth with KM12 colon is -90.1% (active).

As to `CCOc1ccc2nc(C)cc(Nc3ccc(Br)cc3)c2c1`, the growth with OVCAR-8 ovarian is 97.9%; with OVCAR-5 ovarian, 97.7%; in the experiment with OVCAR-4 ovarian it was 82.2%; with SK-OV-3 ovarian it was 101%; in the experiment with OVCAR-3 ovarian, 107%; in the experiment on HS 578T breast, 117%. Moreover, the growth was 95.4% in the experiment with NCI/ADR-RES ovarian; 97.1% in the experiment with T-47D breast; 108% in the experiment with BT-549 breast; 110% in the experiment with MDA-MB-435 melanoma; 94.8% with SW-620 colon; 76.6% in the experiment with MCF7 breast. For the same compound, the growth in the experiment on HCT-116 colon was 80.4%; in the experiment on KM12 colon it was 108%.

As to `OCCNc1nc(Nc2ccc(C3=NN(c4cc(Cl)cc(Cl)c4)C(c4ccc(C(F)(F)F)cc4)C3)cc2)nc(N2CCOCC2)n1` (centres undefined), the growth in the experiment with OVCAR-8 ovarian was 68.1%; in the experiment on OVCAR-5 ovarian it was 95.3%; in the experiment on OVCAR-4 ovarian, 64%; in the experiment with IGROV1 ovarian, 93%; with OVCAR-3 ovarian, 86.1%; in the experiment on HS 578T breast, 62.8%. For the same compound, the growth in the experiment with NCI/ADR-RES ovarian was 68.3%; in the experiment with T-47D breast it was 64.1%; with BT-549 breast it was 99.3%; with MDA-MB-435 melanoma, 66.5%; in the experiment on SW-620 colon, 94%; in the experiment on MCF7 breast, 30.1%. The growth in the experiment with HCT-116 colon is 66.8%; in the experiment on HCC-2998 colon, 76.3%; in the experiment on KM12 colon it was 68.6%.

In the case of `COc1ccc(/C=C/C(=O)c2c(C)nc3ccccc3c2/C=C/c2ccccc2)c(OC)c1`, the growth with OVCAR-8 ovarian is 76.1%; in the experiment on OVCAR-5 ovarian, 88.2%; in the experiment on OVCAR-4 ovarian, 66.5%; in the experiment on IGROV1 ovarian it was 47.5%; in the experiment with OVCAR-3 ovarian, 84.8%; in the experiment on HS 578T breast, 82.3%. The growth is 85.9% with NCI/ADR-RES ovarian; 55% in the experiment on T-47D breast; 89.2% in the experiment on BT-549 breast; 88.9% in the experiment on MDA-MB-435 melanoma; 80.5% in the experiment with SW-620 colon; 62.6% with MCF7 breast. Besides, the growth is 51.5% in the experiment on HCT-116 colon, 92.1% in the experiment with HCC-2998 colon and 87.4% with KM12 colon.

Consider `FC(F)(F)c1cccc(Nc2nc(-c3ccccc3)nc3ncccc23)c1`, for which the growth in the experiment with OVCAR-8 ovarian is 89.4%; in the experiment with OVCAR-5 ovarian, 107%; in the experiment on SK-OV-3 ovarian, 90.2%; with IGROV1 ovarian, 98.8%; with OVCAR-3 ovarian it was 32.2%; in the experiment with HS 578T breast, -49.5% (active). For the same compound, the growth is 86.3% in the experiment on NCI/ADR-RES ovarian; 82.9% in the experiment with T-47D breast; 60.8% with BT-549 breast; -79.4% (active) in the experiment with MDA-MB-435 melanoma; -53% (active) with SW-620 colon; 68.2% with MCF7 breast. Moreover, the results for the growth in the experiment on HCT-116 colon, in the experiment on HCC-2998 colon and in the experiment on KM12 colon were 28.5%, -68.3% (active) and 38.1%, respectively.

Regarding `COC(=O)[C@H]1CCCN1C(=O)[C@H]1CCCN1C(=O)[C@H](Cc1c[nH]c2ccccc12)NC(=S)Nc1cc(C(F)(F)F)cc(C(F)(F)F)c1`, the growth with OVCAR-8 ovarian is 68.5%; in the experiment on OVCAR-5 ovarian, 71.1%; with SK-OV-3 ovarian, 85.2%; in the experiment on IGROV1 ovarian it was 44.6%; in the experiment with OVCAR-3 ovarian, 63.7%; with HS 578T breast, 44.8%. In addition, the growth is 93.2% in the experiment with NCI/ADR-RES ovarian; 56.5% with T-47D breast; 97.4% in the experiment on BT-549 breast; 45.4% in the experiment on MDA-MB-435 melanoma; 70.4% with SW-620 colon; 32.5% in the experiment with MCF7 breast. Moreover, the growth in the experiment with HCT-116 colon was 41%; with HCC-2998 colon, 16.1%; in the experiment with KM12 colon, 36.4%.

As to `O=S(=O)(Nc1ncccn1)c1ccc(NC2Nc3nc4ccccc4nc3S2)cc1` (centres undefined), the growth in the experiment with OVCAR-8 ovarian was 98.8%; in the experiment with OVCAR-5 ovarian it was 96.4%; in the experiment with OVCAR-4 ovarian it was 102%; in the experiment with IGROV1 ovarian it was 96.3%; in the experiment on OVCAR-3 ovarian, 109%; in the experiment on HS 578T breast, 95.9%. Further, the growth in the experiment with NCI/ADR-RES ovarian is 99.6%; in the experiment with T-47D breast, 101%; with BT-549 breast it was 95.9%; in the experiment with MDA-MB-435 melanoma, 98.3%; with SW-620 colon it was 99.3%; in the experiment on MCF7 breast it was 98.8%. Also, the growth is 101% with HCT-116 colon, 108% in the experiment on HCC-2998 colon and 106% with KM12 colon.
